Source: PubChem BioAssay (NCI)
About 83,000 compounds went through this panel and 20% of them were active in at least one assay; those are over-represented in the sample as a whole.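 The test compound was applied at a single concentration to cells in 96-well plates for 48 hours, and percent growth was recorded.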 Unmarked numbers belong to inactive results. Active and inactive are the calls of the source.

Test system: HCT-116 colon
Experiment: NCI-60 one-dose screen, 48 h (100 = growth as untreated, 0 = no growth, -100 = all killed)
Conditions: 10 µM unless noted
Method: Growth inhibition of the HCT-116 human tumor cell line is measured as a screen for anti-cancer activity. Cells are grown in 96 well plates and exposed to the test compound for 48 hours. Compounds are tested at a single concentration, which is 10^-5 M for most compounds. The reported endpoint is percent growth (GI% or GIPRCNT), where numbers from 0 - 100% represent growth inhibition, and numbers from -100% - 0 represent cell death. For example, a value of 40 represents 60% growth inhibition. A value of 0 means no net growth occurred over the course of the experiment. A value of -40 indicates 40% of cells at the beginning of the experiment died by the end of the experiment. A value of -100 means all cells are dead at the end of the experiment.
NCI-60 Human Tumor Cell Lines Screen was performed using the standard one-dose NCI protocol, which is described in more detail at https://dtp.cancer.gov/discovery_development/nci-60/default.htm.
Compounds with GIPRCNT values below 10 were considered active. Activity score was based on GIPRCNT using the following formula: […]
Score is 0 for GIPRCNT values of 100 or above, 50 for GIPRCNT values of 0, and 100 for GIPRCNT values of -100.

SMILES	growth
Cc1ccc(C)c2c1SC1=NNC(Oc3ccc(Cl)cc3)=C(C#N)C(=N)N12	108%
CC(C)(c1ccccc1)c1cc(O)c(C(C)(C)c2ccccc2)cc1O	9.74% (active)
Cc1ccc2c(C)c3c(ccc4ccccc43)c[n+]2c1	81.7%
COc1ccc2nc(-c3ccc(-c4noc(-c5ccc(Cl)cc5)n4)cc3)[nH]c2c1	51.3%
Cc1c2c(cc3c1[nH]c1ccccc13)C=NCC2	71.1%
COc1cc([N+](=O)[O-])cc(OC)c1OC	113%
COc1ccc2c(c1)C1=NN(C(=O)CO)[C@H](c3ccc(OC(F)(F)F)cc3)[C@@H]1CC2	92.5%
O=C(c1ccccc1)C1OC1C(=O)c1ccccc1 (stereo not given)	-5.13% (active)
Cc1ccc(C(CN(C)C)C(=O)c2ccccc2)cc1 (stereo not given)	-86.4% (active)
COc1ccccc1/C=N\Nc1ccc([N+](=O)[O-])cn1	96.5%
O=c1c2cc(Br)cc(Br)c2nc(-c2ccc(Cl)cc2)n1/N=C\c1ccccc1F	32.8%
CS(=O)(=O)c1ccc(C(=O)N/N=C/c2ccccc2Cl)cc1	94.3%
CC(=O)O[C@H]1CC[C@]2(C)[C@H]3CC=C4[C@@H]5CC(C)(C)CC[C@]5(C(=O)OCC(COC(=O)C(Cl)Cl)(COC(=O)C(Cl)Cl)NC(=O)C(Cl)Cl)CC[C@@]4(C)[C@]3(C)CC[C@H]2C1(C)C	26.7%
N=c1nc(N2CCCCC2)cc(N)n1O	106%
CN1C(=O)C(C(=O)/C=C/c2ccccc2C(=O)O)C(=O)N(C)C1=O	97.3%
COc1cnc2c(c1)C(=O)c1c-2n(CCCNC(C)C)c(=O)c2cc(Cl)ccc12	-92.4% (active)
CCOC(=O)C#Cc1c(C(=O)OCC)nnn1[C@@H]1O[C@H](COC(C)=O)[C@@H](OC(C)=O)[C@H]1OC(C)=O	92.4%
CC(=O)Nc1ccc(/C=N/N2CCCCCC2)cc1	99.5%
CCOC(=O)c1cc(N)nc2ccccc12	102%
CC(C)c1cccc(C#N)c1	101%

SMILES	growth
CCOC(=O)c1cc(C(=O)OCC)c(C)nc1C	105%
Cn1c(=O)c2c(nc(N/N=C/c3ccccc3Cl)n2C)n(C)c1=O	97.5%
O=C1/C(=C/N2N=C(c3ccc(Cl)cc3)CC2c2ccccc2O)SC(=S)N1c1cccc(C(F)(F)F)c1 (stereo not given)	45.5%
CCN(C(=O)CCl)C(C)(C)C(SSSC(c1ccc(Cl)cc1)C(C)(C)N(CC)C(=O)CCl)c1ccc(Cl)cc1 (stereo not given)	48%
COCc1nc(NS(=O)(=O)c2ccc(N)cc2)nc(C)c1Br	94.3%
COc1cccc(C2C(C#N)=C(N)Oc3cc4c(cc32)OCO4)c1 (stereo not given)	5.12% (active)
C=C(C)[C@@H]1CC[C@]2(C(=O)NS(=O)(=O)c3ccccc3)CC[C@]3(C)[C@H](CC[C@@H]4[C@@]5(C)CC[C@H](OC(=O)NS(=O)(=O)c6ccccc6)C(C)(C)[C@@H]5CC[C@]43C)[C@@H]12	-44.1% (active)
COc1ccc(C(=O)C(CN(C)C)c2ccc(OC)cc2)cc1 (stereo not given)	14.7%
Cc1nn(-c2cccc(Cl)c2)c(C)c1N=Nc1ccc(Br)cc1	89.5%
O=C(N/N=C/c1ccc([N+](=O)[O-])cc1)c1ccccc1Nc1ccnc(C(F)(F)F)c1	76.8%
C=C[C@H]1CCC/C=C/[C@@H]2C[C@H](O)C[C@H]2[C@H](O)/C=C/C(=O)O1	-76.9% (active)
CCSCC1CC(O)(c2ccccc2)C(c2ccccc2)C(c2ccc(F)cc2)O1 (stereo not given)	-31.2% (active)
NC(CCC(=O)NC(CS)C(=O)NCC(=O)O)C(=O)O (stereo not given)	114%
c1ccc(-c2nnn(-c3ccccc3)n2)cc1	97.3%
Cc1c(C(=O)CCl)c(=O)n(-c2ccccc2)n1C	32%
COc1ccccc1-[n+]1cc(-c2ccc(-c3ccccc3)cc2)n2c1CCCCC2	6.3% (active)
CC1(C)CC(=O)c2cc3c(N)c(C(=O)Nc4ccc(Cl)cc4)sc3nc2C1	108%
C=C1C(=O)O[C@H]2[C@H]1CC/C(COC(=O)NCc1ccc(Cn3c(=O)sn(CCCl)c3=O)cc1)=C\CC[C@@]1(C)O[C@@H]21	-61.7% (active)
C=C(c1ccc(C(=O)NCCCn2ccnc2)cc1)c1cc2c(cc1C)C(C)(C)CCC2(C)C	-59% (active)
CCCC(CCC)(C(N)=O)C(=O)O	102%
